Results reported in PubChem BioAssay (NCATS).
Where “and” joins values, the source holds several entries; their conditions need not be identical. Identical values can stand only once. Inconclusive results are not listed. The list shows a part of the results. Calls of active or inactive are those of the source. Unless noted, calls follow the shape of the dose curve; as a rule, active = well fitted curve in the direction sought with a large enough effect; inconclusive = small, poorly fitted or top-dose-only effect, or another doubt; inactive = no such curve, though single readings can be large; an effect the other way counts as inactive or inconclusive.

Experiments:
[1] = qHTS assay for small molecule disruptors of the mitochondrial membrane potential - 5 hr assay (AID 651755; calls by dose curve; also: % is scaled to controls: 0 for no effect and ±100 for the full control effect; nearly all actives have a fitted effect of over 40% in size)
Method in brief: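 Read-out: ratiometric Mito-MPS fluorescence, green monomer (ex 490/em 535) vs red mitochondrial aggregate (ex 540/em 590). HepG2 cells treated 5 hr at 37C before 30 min dye loading.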

[2] = target: Tumor necrosis factor (Homo sapiens) (UniProt P01375); experiment: qHTS assay to identify small molecules that stimulate Tumor Necrosis Factor-alpha (TNF-alpha) secretion (AID 651757; active = well fitted curve in the direction sought with a large enough effect in the signal ratio; the % refers to the signal ratio; also: 0% is about no effect)
Tumor necrosis factor (Homo sapiens), sequence (P01375 whole entry, looked up): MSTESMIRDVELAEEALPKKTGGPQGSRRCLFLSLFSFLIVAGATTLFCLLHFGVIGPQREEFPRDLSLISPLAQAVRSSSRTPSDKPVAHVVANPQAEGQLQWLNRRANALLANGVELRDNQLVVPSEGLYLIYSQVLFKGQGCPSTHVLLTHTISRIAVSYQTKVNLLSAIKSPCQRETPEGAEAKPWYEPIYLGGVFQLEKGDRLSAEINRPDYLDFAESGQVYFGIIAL
Method in brief: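 THP-1 cells, 3000/well; compound 17 hrs, 37 C; add cryptate/XL665 anti-TNF-alpha antibody pair; 3 hr RT; TR-FRET (HTRF) read of secreted TNF-alpha. Quantitative HTS format.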

[3] = qHTS assay for environmental chemicals that activate the Aryl hydrocarbon Receptor (AhR) signaling pathway (AID 651777); conditions: 1A2-DRE human hepatoma cells, luciferase, 24 h; activation: active compounds read high; also: % of control where 0% means no effect; nearly all actives have a fitted effect of over 15% in size
Method in brief: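 Human hepatoma 1A2-DRE cells stably carrying a DRE/CYP1A2 promoter–luciferase reporter, 1,200 cells/well, exposed to compound 24 hr at 37 C. Luciferase read by One-Glo luminescence after 30 min at room temperature; increased signal marks AhR activation.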

[4] = target: Peroxisome proliferator-activated receptor alpha (Homo sapiens) (UniProt Q07869); experiment: qHTS assay for small molecule agonists of the peroxisome proliferator-activated receptor alpha (PPARalpha) signaling pathway (AID 651778); conditions: PathHunter PPARalpha complementation, chemiluminescence, 6 h; max response: active compounds read high; also: % of control where 0% means no effect
Peroxisome proliferator-activated receptor alpha (Homo sapiens), sequence (Q07869 whole entry, looked up, the tested form may be a part): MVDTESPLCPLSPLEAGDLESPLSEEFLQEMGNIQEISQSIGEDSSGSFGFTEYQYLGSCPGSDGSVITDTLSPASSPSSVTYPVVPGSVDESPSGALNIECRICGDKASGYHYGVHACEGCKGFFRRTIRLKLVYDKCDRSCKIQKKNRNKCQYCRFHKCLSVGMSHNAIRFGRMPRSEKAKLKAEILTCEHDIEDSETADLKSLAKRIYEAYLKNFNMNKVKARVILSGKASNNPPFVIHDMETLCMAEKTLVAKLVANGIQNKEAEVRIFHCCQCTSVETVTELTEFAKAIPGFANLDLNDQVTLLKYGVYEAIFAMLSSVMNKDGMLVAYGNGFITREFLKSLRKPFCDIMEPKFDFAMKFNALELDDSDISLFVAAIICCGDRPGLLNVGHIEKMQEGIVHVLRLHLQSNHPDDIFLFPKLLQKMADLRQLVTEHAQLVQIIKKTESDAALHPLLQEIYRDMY
Method in brief: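 Enzyme-fragment complementation assay in which ligand-bound PPARalpha translocates and forms an active enzyme that generates chemiluminescence. Cells were plated overnight, exposed to compound for 6 hr at 37 C, and then given detection reagent for 60 min at room temperature.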

[5] = qHTS assay for small molecule antagonists of the retinoid-related orphan receptor gamma (ROR-gamma) signaling pathway - cell viability counter screen (AID 720652; active = well fitted curve in the direction sought with a large enough effect in the repeat runs; an effect the other way counts as inactive or inconclusive;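 also: CHO reporter cells with doxycycline-induced ROR-gamma expression; series mostly up to about 92 µM; compound exposure lasted 16 hr before ATP read; % is scaled to controls: 0 for no effect and ±100 for the full control effect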)
Method in brief: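 CHO RORE-LUC/TET-ROR line, 1,000 cells/well, 37 C 5% CO2 5 hr; cpd or DMSO + doxycycline induction, 16 hr. CellTiter-Glo, 30 min RT, luminescence = ATP content.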

[6] = qHTS assay for small molecule agonists of the antioxidant response element (ARE) signaling pathway measured by Nrf2-dependant transcriptional activity - cell viability counter screen (AID 720653; active = well fitted curve in the direction sought with a large enough effect in the repeat runs; an effect the other way counts as inactive or inconclusive; also: % is scaled to controls: 0 for no effect and ±100 for the full control effect); conditions: ARE-bla HepG2 viability, CellTiter-Glo ATP luminescence, 16 h; max response: active compounds read low
Method in brief: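 ARE-bla HepG2 cells treated with compounds for 16 h at 37C; this counter screen measures viability as intracellular ATP by CellTiter-Glo luminescence after 30 min at room temperature.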

[7] = qHTS assay for cell viability of HEK293 cells (AID 743288); conditions: ATP luminescence (CellTiter-Glo), 18 h; max response: active compounds read low; also: % is scaled to controls: 0 for no effect and ±100 for the full control effect; nearly all actives have a fitted effect of over 50% in size
Method in brief: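 ATP luminescence (CellTiter-Glo) reports metabolically competent cell number after parental HEK293 cells, 2,000/well, were treated with DMSO-dissolved compounds for 18 h at 37 C; reagent incubation 30 min, room temperature.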

[8] = qHTS assay for cell viability of the p53RE-bla HCT-116 cell line (AID 743292); also: potency is read from the fitted curve at half-maximal effect; nearly all actives have a fitted effect of over 55% in size
Method in brief: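 CellSensor p53RE-bla HCT-116 cells (4,000/well) pre-incubated 5 h at 37 C, then exposed to compounds in DMSO for 16 h at 37 C. Viability read as ATP content by CellTiter-Glo luminescence after 30 min at room temperature.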

[9] = target: Nuclear receptor subfamily 1 group I member 2 (Rattus norvegicus) (UniProt Q9R1A7); experiment: qHTS assay for small molecule activators of the rat pregnane X receptor (rPXR) signaling pathway (AID 651751; call rule not given here; also: 0% is about no effect); conditions: rPXR reporter cells, luciferase (One-Glo), 24 h
Nuclear receptor subfamily 1 group I member 2 (Rattus norvegicus), sequence (Q9R1A7 whole entry, looked up): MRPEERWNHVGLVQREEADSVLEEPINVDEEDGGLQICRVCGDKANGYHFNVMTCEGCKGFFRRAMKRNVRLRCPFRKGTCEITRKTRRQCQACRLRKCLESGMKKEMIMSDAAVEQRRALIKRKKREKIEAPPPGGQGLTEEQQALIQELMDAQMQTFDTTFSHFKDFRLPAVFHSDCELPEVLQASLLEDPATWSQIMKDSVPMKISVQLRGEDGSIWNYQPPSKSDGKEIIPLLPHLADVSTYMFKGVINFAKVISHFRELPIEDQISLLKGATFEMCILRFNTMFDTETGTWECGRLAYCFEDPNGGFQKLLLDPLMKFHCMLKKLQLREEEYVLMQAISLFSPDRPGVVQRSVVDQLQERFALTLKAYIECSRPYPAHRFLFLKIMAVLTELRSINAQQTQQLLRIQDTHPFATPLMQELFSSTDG

[10] = qHTS assay for small molecule activators of the human pregnane X receptor (PXR) signaling pathway (AID 720659; call rule not given here; also: 0% is about no effect)
[11] = target: Mitogen-activated protein kinase 10 (Mus musculus) (UniProt Q61831); experiment: JNK3 AlphaScreen Assay (AID 530; active = well fitted curve in either direction with a large enough effect, not every such curve was filed as active;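 also: kinase came from lysate of stimulated human HepG2 cells; signal reports phosphorylation of biotinylated GST-cJun 1-79 at Ser73 with 10 µM ATP; series mostly up to about 57 µM; % is scaled to controls: 0 for no effect and ±100 for the full control effect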)
Method in brief: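 HepG2 lysate (IL-1b/TNFa pre-activated) + biotin-GST-cJun 1-79 + anti-pSer73 cJun; cpd titration, 15 min RT; ATP 10 uM start; Tris pH 7.6, MgCl2, DTT, vanadate; beads in EDTA buffer; AlphaScreen.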

[12] = target: Cytochrome P450 3A4 (Homo sapiens) (UniProt P08684); experiment: qHTS Assay for Inhibitors and Substrates of Cytochrome P450 3A4 (AID 884); also: series mostly up to about 57 µM; % is scaled to controls: 0 for no effect and ±100 for the full control effect; nearly all actives have a fitted effect of over 50% in size
Cytochrome P450 3A4 (Homo sapiens), sequence (P08684 whole entry, looked up): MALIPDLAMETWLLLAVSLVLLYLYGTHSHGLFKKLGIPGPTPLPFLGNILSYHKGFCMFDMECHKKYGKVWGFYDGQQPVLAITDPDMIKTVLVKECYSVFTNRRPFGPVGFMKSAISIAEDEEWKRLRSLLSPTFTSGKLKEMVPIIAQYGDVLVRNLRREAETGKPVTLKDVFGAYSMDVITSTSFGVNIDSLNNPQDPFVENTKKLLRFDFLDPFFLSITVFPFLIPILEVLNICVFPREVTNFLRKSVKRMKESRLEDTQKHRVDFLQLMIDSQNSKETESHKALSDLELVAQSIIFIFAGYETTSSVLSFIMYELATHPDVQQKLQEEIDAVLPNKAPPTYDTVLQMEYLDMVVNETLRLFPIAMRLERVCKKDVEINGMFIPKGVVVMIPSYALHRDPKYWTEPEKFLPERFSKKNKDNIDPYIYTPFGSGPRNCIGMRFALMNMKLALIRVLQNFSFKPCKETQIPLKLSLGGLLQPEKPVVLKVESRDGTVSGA
Method in brief: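 Luminescent readout of luciferin produced by CYP3A4 (20 nM) dealkylation of Luciferin-PPXE, 25 uM (its KM). NADPH-driven reaction ran 60 min at RT after 10 min compound preincubation; data scaled to 57 uM ketoconazole as 100% inhibition.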

[13] = qHTS Assay for Inhibitors of Fructose-1,6-bisphosphate Aldolase from Giardia Lamblia: Giardia lamblia growth inhibition (AID 2785); also: % is scaled to controls: 0 for no effect and ±100 for the full control effect; nearly all actives have a fitted effect of over 70% in size
Method in brief: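 G. lamblia WB trophozoites (100 cells/well) were grown with compound at 37C for 48 h in modified TYI-S-33 medium, pH 7.0. Growth was measured by ATPlite luminescence after 20 min at room temperature.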

[14] = qHTS Assay for Inhibitors of Fructose-1,6-bisphosphate Aldolase from Giardia Lamblia: Mammalian cellular toxicity (AID 2786);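 also: compound exposure lasted 48 h before reading; % is scaled to controls: 0 for no effect and ±100 for the full control effect; nearly all actives have a fitted effect of over 60% in size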
Method in brief: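 CHO cells seeded at 250 cells/well with pin-tool-added compound, incubated 48 h at 37 °C, 5% CO2. Viability read as ATP content by ATPlite luminescence after 20 min.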

[15] = target: Tyrosyl-DNA phosphodiesterase 1 (Homo sapiens) (UniProt Q9NUW8); experiment: Confirmation Assay for Inhibitors of Tyrosyl-DNA Phosphodiesterase (TDP1) (AID 489007); conditions: recombinant human TDP1 enzymatic activity, dose-response; also: potency is read from the fitted curve at half-maximal effect; nearly all actives have a fitted effect of over 40% in size
Tyrosyl-DNA phosphodiesterase 1 (Homo sapiens), sequence (Q9NUW8 whole entry, looked up): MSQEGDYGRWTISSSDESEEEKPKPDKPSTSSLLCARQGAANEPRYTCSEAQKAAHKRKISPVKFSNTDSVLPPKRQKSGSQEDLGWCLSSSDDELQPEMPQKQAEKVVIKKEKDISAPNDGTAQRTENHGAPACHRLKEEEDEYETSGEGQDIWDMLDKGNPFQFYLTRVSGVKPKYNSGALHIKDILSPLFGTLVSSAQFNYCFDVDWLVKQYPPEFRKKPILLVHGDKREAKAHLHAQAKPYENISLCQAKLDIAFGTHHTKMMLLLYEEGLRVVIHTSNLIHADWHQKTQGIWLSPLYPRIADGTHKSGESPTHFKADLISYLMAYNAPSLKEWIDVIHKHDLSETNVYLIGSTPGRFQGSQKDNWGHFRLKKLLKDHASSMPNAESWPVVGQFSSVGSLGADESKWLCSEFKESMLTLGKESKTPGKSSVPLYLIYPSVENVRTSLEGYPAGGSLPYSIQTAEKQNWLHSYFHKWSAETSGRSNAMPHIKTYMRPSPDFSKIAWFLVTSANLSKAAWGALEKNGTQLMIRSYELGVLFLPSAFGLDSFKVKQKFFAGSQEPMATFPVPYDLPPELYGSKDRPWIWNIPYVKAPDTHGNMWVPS
Method in brief: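 AlphaScreen read-out: streptavidin donor and anti-FITC acceptor beads (10 ug/ml) bind intact substrate, so Tdp1 removal of tyrosine-FITC lowers signal. Enzyme 1 nM, substrate 15 nM, 5 min reaction at room temperature after 15 min compound preincubation.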

[16] = target: Tumor susceptibility gene 101 protein (Homo sapiens) (UniProt Q99816); experiment: qHTS Assay for Iinhibitors of HIV-1 Budding by Blocking the Interaction of PTAP/TSG101: Hit Validation (AID 651600); also: potency is read from the fitted curve at half-maximal effect; nearly all actives have a fitted effect of over 70% in size
Tumor susceptibility gene 101 protein (Homo sapiens), sequence (Q99816 whole entry, looked up, the tested form may be a part): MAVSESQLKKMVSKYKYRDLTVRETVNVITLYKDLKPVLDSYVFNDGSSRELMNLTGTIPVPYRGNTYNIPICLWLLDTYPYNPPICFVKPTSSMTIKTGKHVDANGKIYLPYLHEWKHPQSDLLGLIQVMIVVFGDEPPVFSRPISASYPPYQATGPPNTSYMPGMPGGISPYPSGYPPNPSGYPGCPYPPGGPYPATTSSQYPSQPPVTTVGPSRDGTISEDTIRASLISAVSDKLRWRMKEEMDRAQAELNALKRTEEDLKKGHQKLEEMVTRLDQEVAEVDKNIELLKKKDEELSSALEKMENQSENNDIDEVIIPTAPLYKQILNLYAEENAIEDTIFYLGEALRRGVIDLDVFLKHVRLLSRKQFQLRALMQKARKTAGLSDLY
Method in brief: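 Tsg101 binding domain 10 uM + FITC-PTAP peptide 50 nM (final), 10 mM HEPES pH 7.5/0.15 M NaCl/0.01% Tween 20/3 mM EDTA/0.1 mM TCEP; 20 min RT; FP read, FITC filters.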

[17] = target: Phosphoglycerate kinase, glycosomal (Trypanosoma brucei brucei) (UniProt P07378); experiment: qHTS for inhibitors of Phosphogylcerate Kinase: Hit Validation Screen (AID 686980); conditions: TbPGK coupled GAPDH assay, Kinase-Glo luminescence; also: potency is read from the fitted curve at half-maximal effect; nearly all actives have a fitted effect of over 65% in size
Phosphoglycerate kinase, glycosomal (Trypanosoma brucei brucei), sequence (P07378 whole entry, looked up): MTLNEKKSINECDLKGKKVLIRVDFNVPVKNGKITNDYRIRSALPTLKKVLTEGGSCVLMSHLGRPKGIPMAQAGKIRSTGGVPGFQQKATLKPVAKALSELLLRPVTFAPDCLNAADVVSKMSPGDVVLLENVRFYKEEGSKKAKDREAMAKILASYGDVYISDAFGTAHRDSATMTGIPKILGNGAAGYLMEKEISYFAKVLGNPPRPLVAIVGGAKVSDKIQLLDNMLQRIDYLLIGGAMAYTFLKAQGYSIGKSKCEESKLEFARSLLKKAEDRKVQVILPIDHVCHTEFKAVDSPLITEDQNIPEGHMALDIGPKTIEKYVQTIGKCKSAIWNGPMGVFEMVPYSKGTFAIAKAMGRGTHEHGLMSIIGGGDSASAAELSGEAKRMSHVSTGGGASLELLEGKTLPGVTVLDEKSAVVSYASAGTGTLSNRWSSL
Method in brief: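 Recombinant glycosomal PGK reaction used 1,3-bisphosphoglycerate generated in-well by GAPDH (100nM final) in 100mM TEA pH 7.6, 5mM MgCl2, 0.01% Tween-20. After 60 minutes at room temperature, ATP was read by Kinase-Glo Plus luminescence end-point.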

[18] = target: DNA polymerase iota (Homo sapiens) (UniProt Q9UNA4); experiment: qHTS for Inhibitors of Polymerase Iota: Confirmatory Assay for Cherry-picked Compounds (AID 720496); conditions: Pol iota primer extension, TAMRA/BHQ fluorescence; also: potency is read from the fitted curve at half-maximal effect
DNA polymerase iota (Homo sapiens), sequence (Q9UNA4 whole entry, looked up): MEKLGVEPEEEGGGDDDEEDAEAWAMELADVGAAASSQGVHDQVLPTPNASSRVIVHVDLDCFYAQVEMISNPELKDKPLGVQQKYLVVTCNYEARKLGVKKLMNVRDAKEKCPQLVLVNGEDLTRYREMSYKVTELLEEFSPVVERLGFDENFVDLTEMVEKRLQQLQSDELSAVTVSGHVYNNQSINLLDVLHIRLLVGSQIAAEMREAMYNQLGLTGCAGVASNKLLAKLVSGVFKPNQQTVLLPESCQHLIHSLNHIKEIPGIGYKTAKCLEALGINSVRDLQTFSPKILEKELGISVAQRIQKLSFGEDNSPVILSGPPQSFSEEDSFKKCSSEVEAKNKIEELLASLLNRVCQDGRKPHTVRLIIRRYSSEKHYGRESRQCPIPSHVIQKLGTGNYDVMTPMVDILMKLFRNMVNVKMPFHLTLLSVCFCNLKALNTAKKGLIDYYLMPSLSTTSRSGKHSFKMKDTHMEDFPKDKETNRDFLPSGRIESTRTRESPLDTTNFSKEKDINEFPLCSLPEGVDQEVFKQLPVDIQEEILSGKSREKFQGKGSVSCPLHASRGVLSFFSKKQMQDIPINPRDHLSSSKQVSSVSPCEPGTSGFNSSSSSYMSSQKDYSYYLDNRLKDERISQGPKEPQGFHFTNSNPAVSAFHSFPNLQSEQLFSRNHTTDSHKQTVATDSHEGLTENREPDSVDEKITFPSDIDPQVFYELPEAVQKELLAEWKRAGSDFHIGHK
Method in brief: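 Extension of a quenched TAMRA-reporter/BHQ-2-template DNA substrate (50 nM) by 10 nM Pol iota after 15 min compound preincubation. Strand-displacement fluorescence (525/598 nm) was read kinetically at 0 and 10 min. Buffer-only wells served as negative control.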

[19] = target: Flap endonuclease 1 (Homo sapiens) (UniProt P39748); experiment: qHTS Assay for the Inhibitors of FEN1: Confirmatory Assay for Cherry-picked Compounds (AID 720498); conditions: FEN1 flap cleavage, TAMRA/BHQ2 fluorogenic DNA substrate; also: potency is read from the fitted curve at half-maximal effect; nearly all actives have a fitted effect of over 60% in size
Flap endonuclease 1 (Homo sapiens), sequence (P39748 whole entry, looked up): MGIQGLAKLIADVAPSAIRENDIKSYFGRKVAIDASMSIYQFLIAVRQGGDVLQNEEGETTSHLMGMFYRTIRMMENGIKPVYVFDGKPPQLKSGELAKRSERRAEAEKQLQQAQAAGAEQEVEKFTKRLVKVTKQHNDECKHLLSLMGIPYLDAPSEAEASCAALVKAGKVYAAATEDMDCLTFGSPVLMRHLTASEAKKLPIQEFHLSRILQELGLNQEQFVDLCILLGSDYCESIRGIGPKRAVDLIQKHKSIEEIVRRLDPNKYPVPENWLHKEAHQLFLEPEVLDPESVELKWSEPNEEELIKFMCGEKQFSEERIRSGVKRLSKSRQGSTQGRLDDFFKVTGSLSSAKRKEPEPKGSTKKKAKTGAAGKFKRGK
Method in brief: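 Human FEN1 (10 nM reagent) was preincubated with compounds for 15 min at room temperature, then 50 nM final double-flap DNA substrate (5'-TAMRA flap, BHQ-2 quencher strand) was added. Fluorescence (ex 525/em 598 nm) was read at 0 and 15 min.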

[20] = target: DNA polymerase eta (Homo sapiens) (UniProt Q9Y253); experiment: qHTS for Inhibitors of Polymerase Eta: Confirmatory Assay for Cherry-picked Compounds (AID 720502); conditions: Pol eta primer extension, TAMRA/BHQ fluorescence, 10 min; also: potency is read from the fitted curve at half-maximal effect
DNA polymerase eta (Homo sapiens), sequence (Q9Y253 whole entry, looked up): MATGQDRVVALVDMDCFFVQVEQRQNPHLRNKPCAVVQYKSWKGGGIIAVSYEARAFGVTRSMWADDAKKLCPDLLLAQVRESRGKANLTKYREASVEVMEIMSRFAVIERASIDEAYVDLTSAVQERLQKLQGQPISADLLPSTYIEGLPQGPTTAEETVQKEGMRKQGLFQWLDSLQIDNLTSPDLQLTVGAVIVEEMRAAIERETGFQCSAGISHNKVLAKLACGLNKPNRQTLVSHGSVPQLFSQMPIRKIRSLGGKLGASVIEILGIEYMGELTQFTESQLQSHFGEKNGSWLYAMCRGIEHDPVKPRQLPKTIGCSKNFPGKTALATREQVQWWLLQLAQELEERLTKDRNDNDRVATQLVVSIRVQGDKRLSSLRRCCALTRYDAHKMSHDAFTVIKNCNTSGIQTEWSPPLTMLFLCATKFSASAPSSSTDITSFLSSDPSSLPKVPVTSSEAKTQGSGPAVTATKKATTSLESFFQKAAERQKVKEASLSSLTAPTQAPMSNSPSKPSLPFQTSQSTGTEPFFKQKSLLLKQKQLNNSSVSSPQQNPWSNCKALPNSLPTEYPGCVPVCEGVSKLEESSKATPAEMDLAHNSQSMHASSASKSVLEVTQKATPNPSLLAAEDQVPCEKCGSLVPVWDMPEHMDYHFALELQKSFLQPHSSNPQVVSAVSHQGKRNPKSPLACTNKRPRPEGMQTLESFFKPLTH
Method in brief: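 Compounds are preincubated 15 min at room temperature with 10 nM human Pol eta, with buffer-only wells serving as negative control. Adding 50 nM final substrate starts the reaction, and TAMRA fluorescence is read over 10 min.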

C[C@H](CCC(=O)O)[C@H]1CC[C@H]2[C@@H]3CC[C@@H]4C[C@H](O)CC[C@]4(C)[C@H]3CC[C@]12C
active: Potency [8] 31.6 µM and 35.5 µM
inactive: Potency [1] | outcome [2] | activation [3] 1.31% and 0.102% | max response [4] 2.21% and -0.262% | Potency [5] | max response [6] 1.28% and 4.08% | max response [7] -8.43% and -9.1% | max response [9] 6.51% and -5.67% | outcome [10]

CC1=C(C(=O)OCc2ccccc2)C(c2ccc(C(C)(C)C)cc2)NC(=O)N1CCCCCC(=O)O (stereo unspecified)
inactive: Potency [11] | Potency [12]

Nc1ccc2nc3c(=O)[nH]c(=S)[nH]c3nc2c1
inactive: outcome [13] | outcome [14]
active: Potency [15] 39.8 µM | Potency [16] 18.3 µM | Potency [17] 16.3 µM | Potency [18] 33.6 µM | Potency [19] 67.5 µM | Potency [20] 19 µM

COc1cc(/C=C/[N+](=O)[O-])ccc1OCc1cccc(C(=O)O)c1
active: Potency [15] 79.4 µM
